Results taken from ChEMBL document CHEMBL4513216, “Probing the Open Global Health Chemical Diversity Library for Multistage-Active Starting Points for Next-Generation Antimalarials” (ACS Infect Dis, 2020).
Hit rate of the full screen: of about 69,000 compounds, about 8,600 (12%) showed an effect of 50% or more. The list comes from a sample in which strong results are over-represented; it also holds similar structures and randomly drawn compounds.

Test system: Plasmodium berghei
Assay: Screen against P. berghei liver stage (PbLuc), transformed with Luciferase, at 10uM
Format: functional, HepG2
Conditions: tested at 10 uM

Row | SMILES | INHIBITION
1 | CS(=O)(=O)Cc1nc(CNc2c(F)cc(F)cc2F)cs1 | 40.4%
2 | OCCn1nccc1C1CCN(CCOc2ccc(Cl)cc2)CC1 | 38.8%
3 | Cc1nnc(NC(=O)N2CCCCC2CCO)s1 (configuration not stated) | 44.3%
4 | COc1cc(N2CCC3(CCCN3Cc3cnn(C)c3)CC2)ncn1 | 13.7%
5 | Cn1cccc1C(=O)N1CC[C@@H]2[C@@H]1CC(=O)N2CCN1CCOCC1 | 1.9%
6 | NC(=O)C1CNCCN1C(=O)COc1ccccc1 (configuration not stated) | 36%
7 | CNC(=O)c1ccc(C(=O)N2CCCCC2Cn2cc(C)cn2)cn1 (configuration not stated) | 24.6%
8 | CC(=O)N1Cc2ccccc2OC2(CCN(C(=O)C3CCOC3)CC2)C1 (configuration not stated) | 6.26%
9 | CC[C@@H]1N(Cc2ccc(C)o2)CCC[C@]12CCC(=O)N2CCOC | 29.3%
10 | Cn1cc(CN2CCC3(CC2)CCN(Cc2ccccn2)CC3)cn1 | 41.2%
11 | CNC(=O)[C@H]1C[C@@H]2CN(Cc3cccnc3OC)C[C@@H]2N1C(C)C | 33.4%
12 | O=C(C[S+]([O-])Cc1cccc(Cl)c1)NC1CCCC1 (configuration not stated) | 15.2%
13 | O=C(c1ccsc1)N1C[C@@H]2C[C@@H](c3nnc(C4CC4)o3)O[C@@H]2C1 | -31.6%
14 | CN(Cc1ccccc1F)C(=O)COC(=O)c1cc(Cl)c[nH]1 | 29.9%
15 | COc1cccc(CN2CCC(Cc3cnc(CN(C)C)cn3)CC2)c1 | 25.8%
16 | CN1CCc2nc(C3CCCN(S(=O)(=O)N4CCCC4)C3)ncc2C1 (configuration not stated) | 23.325%

Row | SMILES | INHIBITION
17 | CC1CCN(C(=O)c2occc2COc2cccc(C#N)c2)CC1 | -122%
18 | Cn1ncc2c1NC(=O)CC2c1c(Cl)cccc1Cl (configuration not stated) | 25.1%
19 | CCc1nc(C2CCCN(C(=O)c3ccccc3F)C2)no1 (configuration not stated) | 60.5%
20 | Cc1cccc(CO[C@@H]2CC[C@H]3[C@H]2OCCN3Cc2nccs2)n1 | -44.2%
21 | NC1(c2nc(-c3ccccc3)cc(=O)[nH]2)CCCC1 | -13.7%
22 | CN(C)c1ccc(NC(=O)C2CN(Cc3ccccc3)CCO2)cn1 (configuration not stated) | 52.6%
23 | Cc1cc(N2CCC(Cc3ccccc3)CC2)nc(-c2ccncc2)n1 | 71.3%
24 | O=C(NCCn1ccnc1)N1CCCC1c1ccncc1 (configuration not stated) | 31.9%
25 | CCN1CCN(c2ccc(CNC(=O)c3ccc(Cl)o3)cn2)CC1 | 57.2%
26 | CCN1CCCC1CN(Cc1ccon1)CC1CCN(CCOC)CC1 (configuration not stated) | 81.2%
27 | Cc1ccc(C(=O)N2CC[C@@H]3[C@H]2CCC(=O)N3CCN(C)C)cn1 | 79.2%
28 | CCCn1nccc1-c1cc(C2CCN(S(C)(=O)=O)CC2)nc(C)n1 | -39.4%
29 | COc1ccc(-c2ccc(C(=O)O)c(F)c2)c(F)c1 | 15.2%
30 | O=C(C1CC1)N1CCC(Oc2ccccc2Cl)CC1 | 88.1%
31 | Cc1cc(NC(=O)NCC(C)N2CCOCC2)n(C)n1 (configuration not stated) | -17%
32 | Cc1nc(N2CCC(CC(=O)N3CCCC3)CC2)c2cnn(C)c2n1 | 31.2%
